PKM2 act: activators of human pyruvate kinase M2; Potency, µM (titrated, usually from 57.5 µM), for the others: at the highest dose activation, actives largely listed as activators; AID 1631; purified PKM2, Kinase-Glo ATP luminescence, activation; response scale: 0% is enzyme alone, no compound; 0.34% of 260,000 active; also: potency is read from the fitted curve at half-maximal effect; nearly all actives have a fitted effect of over 55% in size
Target sequence (P14618 whole entry, looked up): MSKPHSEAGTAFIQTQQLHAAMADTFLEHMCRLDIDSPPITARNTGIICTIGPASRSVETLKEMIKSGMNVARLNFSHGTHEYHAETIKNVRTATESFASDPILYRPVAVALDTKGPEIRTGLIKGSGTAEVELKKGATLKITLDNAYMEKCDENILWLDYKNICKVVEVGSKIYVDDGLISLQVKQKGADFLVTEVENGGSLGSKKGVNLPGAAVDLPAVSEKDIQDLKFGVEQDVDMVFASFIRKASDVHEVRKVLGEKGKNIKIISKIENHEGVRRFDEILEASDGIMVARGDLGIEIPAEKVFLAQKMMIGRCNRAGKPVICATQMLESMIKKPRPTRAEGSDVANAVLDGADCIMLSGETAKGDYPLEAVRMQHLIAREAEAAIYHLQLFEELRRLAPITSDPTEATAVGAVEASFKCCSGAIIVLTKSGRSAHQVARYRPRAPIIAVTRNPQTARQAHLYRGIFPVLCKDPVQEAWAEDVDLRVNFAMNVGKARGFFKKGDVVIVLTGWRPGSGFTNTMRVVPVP
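Kinase-Glo luminescence reports ATP generated from ADP (0.1 mM) and PEP (0.5 mM) by purified hPK-M2 after 1 h at room temperature, pH 7.2 imidazole buffer; intermediate enzyme activity allows detecting inhibitors and activators.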
PI4K2A inh: blocks human PI4K2A kinase activity | 0.13% of 420,000 active | activity change, negative = inhibition, % at 76.9 µM | Q9BTU6 | AID 1346378 | purified PI4K2A, ADP-Glo luminescence, 1 h; hits give low values; in the data active = activity change below about -50%; inconclusive = mostly about -30% to -49%;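 also: -100% = wells without enzyme as full effect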
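ADP-Glo luminescence measured ADP generated by PI4K2A enzyme (4 ug/mL before mixing) with 1.2 mM PI substrate (pre-mix) and 300 microM ATP (pre-mix). Tris pH7.5 buffer with MgCl2, Triton X-100; 1 h reaction at ambient temperature.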
rTrxR1 inhibitor: rat TrxR1 inhibition; 1% of 390,000 active; recombinant rTrxR1, NADPH fluorescence consumption, selenite substrate; Potency, µM (top dose mostly 114 µM), without a hit: at the highest dose activity change, negative = inhibition, actives largely listed as inhibitors; also: potency is read from the fitted curve at half-maximal effect; nearly all actives have a fitted effect of over 65% in size
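Rat TrxR1 (90 nM in the dispensed reagent) was pre-reduced with 400 uM NADPH for 5 min at room temperature, then incubated with compound for 15 min. After 400 uM selenite was added, NADPH fluorescence (Ex 340/Em 450 nm) was followed for 8 min.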
TrxR1 substrate: rat thioredoxin reductase 1 substrate activity | purified TrxR1 substrate turnover, NADPH consumption readout | 0.01% of 390,000 active | AID 588456 | Potency, µM (titrated, usually from 114 µM), for the others: top-dose activity change, negative = substrate turnover; also: potency is read from the fitted curve at half-maximal effect; nearly all actives have a fitted effect of over 50% in size
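Rat TrxR1, dispensed at 90 nM, was prereduced with 400 uM NADPH (final) for 5 min at ~22 deg C, then incubated with compound 15 min before 400 uM selenite. A first-read NADPH fluorescence drop versus no-compound background flagged substrates.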
GALK inh: galactokinase (human) inhibition. AID 1868. 0.007% of 270,000 active. P51570. Purified GALK, Kinase-Glo residual ATP luminescence. Potency, µM (titrated, usually from 57.5 µM), for inactives: top-dose activity change, negative = inhibition, most hits filed as inhibitors; also: potency is read from the fitted curve at half-maximal effect
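ATP-depletion format; final 35 uM ATP, 100 uM D-galactose, 5 nM enzyme; pH 8.0 HEPES/Mg2+ buffer; 60 min RT; luminescence read 10 min after detection reagent.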
Active calls of the source: *; [ ] = remark or other dose. The list is not random: actives were taken first. Their share in the collection is about 1.2%. Unless noted, calls follow the shape of the dose curve; as a rule, active = well fitted curve in the direction sought with a large enough effect; inconclusive = small, poorly fitted or top-dose-only effect, or another doubt; inactive = no such curve, though single readings can be large; an effect the other way counts as inactive or inconclusive. Unless noted, % is scaled to controls: 0 for no effect and ±100 for the full control effect.

What do the screens show for `Cc1cc(Cl)n2c(nc3cc(F)c(F)cc32)c1C#N`?
PKM2 act: 1%; PI4K2A inh: inconclusive; rTrxR1 inhibitor: 6.3µM*; TrxR1 substrate: 2%[57.1 µM]; GALK inh: -18%

What do the screens show for `O=C(NCc1ccccc1Cl)c1cnc(N2CCCCC2)c2ccccc12`?
PI4K2A inh: 2; rTrxR1 inhibitor: 10%[57.1 µM]; TrxR1 substrate: -2%[57.1 µM]

How did CCOC(=O)N1CCN([N+]([O-])=NOc2cc(O/N=[N+](\[O-])N(CC)CC)c([N+](=O)[O-])cc2[N+](=O)[O-])CC1 do in these assays?
rTrxR1 inhibitor: 13µM*; TrxR1 substrate: -13%

Results for COc1ccccc1C(=O)NC(=S)Nc1cccc2cc(O)ccc12 ?
PI4K2A inh: 4; rTrxR1 inhibitor: inconclusive; TrxR1 substrate: -5%

What do the screens show for `CCCCn1c(SCC(=O)N2CCCC2)nnc1-c1ccccc1`?
PKM2 act: 7%; PI4K2A inh: -2; rTrxR1 inhibitor: 89µM*; TrxR1 substrate: -19%; GALK inh: 0%

Results for CCOC(=O)N(C)OC(=O)Nc1ccc(Cl)c(Cl)c1 ?
PKM2 act: 3%; PI4K2A inh: 17; rTrxR1 inhibitor: 16µM*; TrxR1 substrate: 7%[57.1 µM]; GALK inh: 6%

Results for CCOc1ccc(CNC(=O)C2CCN(S(=O)(=O)c3ccc4c(ccn4C)c3)CC2)cc1 ?
PI4K2A inh: 1; rTrxR1 inhibitor: 31%[57.1 µM]; TrxR1 substrate: 7%[57.1 µM]

What do the screens show for `CC1CC=CC2C1C(=O)N(Cc1ccccc1)C2c1ccc(/C=C/c2ccccc2)cc1F` (stereo unspecified)?
rTrxR1 inhibitor: 2%; TrxR1 substrate: 11%

How did COc1ccccc1CC(=O)NO do in these assays?
rTrxR1 inhibitor: 9%; TrxR1 substrate: 16%

Results for O=c1ccc(N=Nc2ccccc2)ccc1O ?
PKM2 act: -17%; PI4K2A inh: -60*; rTrxR1 inhibitor: -31%[57.1 µM]; TrxR1 substrate: -18%[57.1 µM]; GALK inh: 12%

How did CCc1ccc(CNC(=O)c2ccc(CS(=O)(=O)Cc3ccccc3C)o2)cc1 do in these assays?
PI4K2A inh: -1; rTrxR1 inhibitor: 17%[57.1 µM]; TrxR1 substrate: 6%[57.1 µM]

Results for CCOC(=O)c1ccc(-n2c(CCC(=O)O)ccc2-c2cccs2)cc1 ?
PKM2 act: inconclusive; PI4K2A inh: 2; rTrxR1 inhibitor: inconclusive; TrxR1 substrate: -6%[57.1 µM]; GALK inh: -1%

What do the screens show for `C=C1C(=O)[C@@]23[C@H](O)C[C@@H]4C(C)(C)CC[C@H](O)[C@@]4(C)[C@@H]2CC[C@@H]1[C@H]3O`?
PKM2 act: -2%; PI4K2A inh: -13; rTrxR1 inhibitor: 14µM*; TrxR1 substrate: 3%

How did O=C(COC(=O)c1ccc(NS(=O)(=O)c2cccs2)cc1)NCc1ccco1 do in these assays?
PKM2 act: 14µM*; PI4K2A inh: -30; rTrxR1 inhibitor: inconclusive; TrxR1 substrate: 2%; GALK inh: 0%

Results for O=C(C=Cc1cccc(Cl)c1)c1ccccc1 ?
PI4K2A inh: 16; rTrxR1 inhibitor: 40µM*; TrxR1 substrate: -15%

What do the screens show for `CC(C)Oc1ccc(-c2csc(N3CCC(C(N)=O)CC3)n2)cc1`?
PI4K2A inh: -2

Results for COc1ccccc1CN(C)C(=O)c1ccc2c(c1)NC(=O)CS2 ?
PKM2 act: -1%; PI4K2A inh: 6; rTrxR1 inhibitor: -1%; TrxR1 substrate: 3%; GALK inh: -4%

What do the screens show for `CCN(CC)S(=O)(=O)c1ccc(OC)c(NC(=O)/C=C/c2ccco2)c1`?
PKM2 act: 4%; PI4K2A inh: -16; rTrxR1 inhibitor: 18µM*; TrxR1 substrate: -4%; GALK inh: 0%

What do the screens show for `O=S(=O)(Cc1ccccc1)N1CCN(c2nc(-c3cccs3)nc3ccccc23)CC1`?
rTrxR1 inhibitor: 18%; TrxR1 substrate: 31%

How did O=C1NN(c2ccccc2)C(=O)/C1=C\c1ccccc1OCC(=O)N1CCOCC1 do in these assays?
PKM2 act: 10µM*; PI4K2A inh: 9; rTrxR1 inhibitor: -31%[57.1 µM]; TrxR1 substrate: -3%[57.1 µM]; GALK inh: 0%

How did C#C[C@]1(OC(C)=O)CC[C@H]2[C@@H]3CCC4=C/C(=N/O)CC[C@@H]4[C@H]3CC[C@@]21CC do in these assays?
PI4K2A inh: -3

How did COc1ccc(S(=O)(=O)Cc2ccc(C(=O)N3CCc4ccccc4C3)o2)cc1 do in these assays?
PKM2 act: 5%; PI4K2A inh: -3; rTrxR1 inhibitor: 50µM*; TrxR1 substrate: 6%; GALK inh: 2%

Results for c1nc(NCC2CCCC2)c2cc(-c3ccc4c(c3)OCO4)ccc2n1 ?
PI4K2A inh: 6

Results for COc1nc(OC)nc(Oc2ccc(Cl)cc2[N+](=O)[O-])n1 ?
PKM2 act: -2%; PI4K2A inh: -1; rTrxR1 inhibitor: -35%; TrxR1 substrate: -18%; GALK inh: -3%

Results for N#CCCCN1C(=O)C(=C(C#N)C#N)c2ccccc21 ?
PKM2 act: 3%; PI4K2A inh: 2; rTrxR1 inhibitor: 13µM*; TrxR1 substrate: -4%; GALK inh: -1%

How did CCOC(=O)C(=Cc1ccc(N(C)C)cc1)C(=O)c1ccccc1 do in these assays?
PI4K2A inh: 1

Results for Cc1ccc(-n2nnnc2Sc2ccc(S(=O)(=O)NCCN(C)C)cc2[N+](=O)[O-])cc1 ?
PKM2 act: 0%; PI4K2A inh: -5; rTrxR1 inhibitor: inconclusive; TrxR1 substrate: 4%; GALK inh: -3%

How did CC(=O)/C(=C/c1ccccc1)C(=O)Nc1ccccc1C do in these assays?
PKM2 act: 0%; PI4K2A inh: -2; rTrxR1 inhibitor: 25µM*; TrxR1 substrate: -1%; GALK inh: -5%

What do the screens show for `CC1CCCN(S(=O)(=O)c2ccc(N3CCCCS3(=O)=O)cc2)C1` (stereo unspecified)?
PI4K2A inh: 2; rTrxR1 inhibitor: 8%[57.1 µM]; TrxR1 substrate: 1%[57.1 µM]

What do the screens show for `COc1cc(C(=O)NCc2cc(C)nc3ccccc23)cc(OC)c1OC`?
PKM2 act: 0%; PI4K2A inh: -5; rTrxR1 inhibitor: 31%[57.1 µM]; TrxR1 substrate: 10%[57.1 µM]; GALK inh: -4%

What do the screens show for `Cc1ccnc(SCc2cc(=O)c(OC(=O)c3ccc(S(=O)(=O)N(C)C)cc3)co2)n1`?
PKM2 act: inconclusive; PI4K2A inh: 4; rTrxR1 inhibitor: 10µM*; TrxR1 substrate: 2%; GALK inh: -2%

Results for O=C(CCN1CCN(c2ccccc2F)CC1)c1ccc(Br)cc1 ?
PKM2 act: -1%; PI4K2A inh: 51; rTrxR1 inhibitor: 0.28µM*; TrxR1 substrate: 10%; GALK inh: 0%

Results for Cc1oc(-c2ccc(Cl)cc2)nc1CS(=O)CC(=O)NCc1ccccn1 (stereo unspecified) ?
PI4K2A inh: 1; rTrxR1 inhibitor: 18µM*; TrxR1 substrate: -3%; GALK inh: -4%

Bioassay records deposited in PubChem by National Center for Advancing Translational Sciences (NCATS).
